We go through 6 molecules from PubChem BioAssay (EPA / NIEHS).

Records with an inconclusive call do not appear. Activity calls are given as the source filed them. The calls were made as follows, unless noted: active = hit-call score of the fitted dose curve at least 0.9, where 1 is the maximum; inconclusive = response in the unintended direction; inactive = score below 0.9.

Test [1] deals with Estrogen receptor (Homo sapiens) (UniProt P03372). The test can be described thus: OT_ERa_GFPERaERE_0480: Odyssey Thera (OT) 8-hour HeLa Transcription Induction Assay for Estrogen Receptor (AID 2283381; active = hit-call score of the fitted dose curve at least 0.9, where 1 is the maximum; inactive = score below 0.9). The method in brief: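 GFP-ERE reporter, HeLa, 8 h exposure. Readout: fluorescence microscopy, high-content image analysis. Fit direction positive vs DMSO negative control.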

Test [2] has the same target. The test can be described thus: OT_ERa_GFPERaERE_0120: Odyssey Thera (OT) 2-hour HeLa Transcription Induction Assay for Estrogen Receptor (AID 2283382). The method in brief:
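Fluorescence microscopy read-out: inducible fluorescent protein reporter in HeLa cells, imaged 2 h post-dose. Signal increase over DMSO negative control fitted as single primary endpoint via high content image analysis.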

Test [3] deals with Bile acid receptor (Homo sapiens) (UniProt Q96RI1). Nature of the test: OT_FXR_FXRSRC1_0480: Odyssey Thera (OT) 8-hour HEK293T Protein-Complementation Assay for Farnesoid X receptor/SRC-1 Co-activator (AID 2283383). The method in brief: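 Fluorescence intensity read-out, 8 h post-dose, HEK293T protein-fragment complementation; FXR bait and SRC-1 prey each linked to reporter fragments. Activity scored as signal increase over DMSO negative control.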

Test [4] has the same target. Nature of the test: OT_FXR_FXRSRC1_1440: Odyssey Thera (OT) 24-hour HEK293T Protein-Complementation Assay for Farnesoid X receptor/SRC-1 Co-activator (AID 2283384). The method in brief:
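Fluorescence readout, 24 h post-dose, HEK293T; FXR and SRC-1 fused to complementary reporter fragments, association reconstitutes signal. Positive-direction fit vs DMSO baseline.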

For test [5], the target named is Retinoic acid receptor RXR-alpha (Homo sapiens) (UniProt P19793). The test can be described thus: OT_NURR1_NURR1RXRa_0480: Odyssey Thera (OT) 8-hour HEK293T Protein Complementation Assay for Nurr1/retinoid X receptor (RXR) (AID 2283385). The method in brief:
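Read-out: fluorescence from protein-fragment complementation between Nurr1 and RXRα in human HEK293T cells, 8 h after dosing. DMSO served as negative control; increased signal counted as activity.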

Test [6] shares this target. The test can be described thus: OT_NURR1_NURR1RXRa_1440: Odyssey Thera (OT) 24-hour HEK293T Protein Complementation Assay for Nurr1/retinoid X receptor (RXR) (AID 2283386). The method in brief:
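Fluorescence PCA read-out; HEK293T; 24 h post-dose; bait/prey fused to reporter fragments; gain-of-signal fit vs DMSO negative control.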

In test [7] the target is Peroxisome proliferator-activated receptor gamma (Homo sapiens) (UniProt P37231). Nature of the test: OT_PPARg_PPARgSRC1_0480: Odyssey Thera (OT) 8-hour Protein-Complementation Assay for Peroxisome Proliferator-activated Receptor Gamma / SRC-1 Co-activator (AID 2283387). The method in brief: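 HEK293T transiently transfected with PPARg and SRC-1 fused to Venus YFP fragments, compounds 8 h at 37C. Fixed, Draq5-stained cells imaged; nuclear/cytoplasmic 488 nm fluorescence ratio over at least 350 cells per image; gain fitted versus DMSO.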

Test [8] has the same target. The test can be described thus: OT_PPARg_PPARgSRC1_1440: Odyssey Thera (OT) 24-hour Protein-Complementation Assay for Peroxisome Proliferator-activated Receptor Gamma/ SRC-1 Co-activator (AID 2283388). In short, it runs like this: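 HEK293T transiently transfected with PPARg/SRC-1 split-Venus YFP fusions 48 h before dosing, then treated 24 h at 37C. Fixed cells imaged; nuclear/cytoplasmic 488 nm fluorescence ratio, gain of signal versus DMSO.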

Test [9] in a line: CEETOX_H295R_OHPREG: CeeTox H295R High-throughput Steroidogenesis Assay for OH-Pregnenolone (OHPREG) (AID 2283434; active = hit-call score of the fitted dose curve at least 0.9, where 1 is the maximum; inactive = score below 0.9). The settings on record: actives raise or lower the signal. In short, it runs like this:
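Readout: HPLC-MS/MS of 17alpha-hydroxypregnenolone in medium after 48 h chemical exposure of H295R cells pretreated with forskolin. Values fitted bidirectionally relative to DMSO; chemicals reducing viability to 20–70% were retested after 10-fold dilution.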

The nature of test [10]: CEETOX_H295R_OHPROG: CeeTox H295R High-throughput Steroidogenesis Assay for OH-Progesterone (OHPROG) (AID 2283435; active = hit-call score of the fitted dose curve at least 0.9, where 1 is the maximum; inactive = score below 0.9;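 as to AC50: 17alpha-hydroxyprogesterone secreted into medium measured by HPLC-MS/MS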). Conditions: actives raise or lower the signal. In short, it runs like this:
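HPLC-MS/MS quantification of 17alpha-hydroxyprogesterone secreted by H295R cells after 48 h chemical exposure, following 48 h 10 uM forskolin prestimulation. Gain or loss of signal fitted relative to DMSO. Viability checked by MTT in the same wells.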

The nature of test [11]: CEETOX_H295R_ANDR: CeeTox H295R High-throughput Steroidogenesis Assay for Androstenedione (ANDR) (AID 2283436; active = hit-call score of the fitted dose curve at least 0.9, where 1 is the maximum; inactive = score below 0.9;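 also: human H295R adrenal cells exposed for 48 h with androstenedione measured in medium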). Conditions: actives raise or lower the signal. In short, it runs like this: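 Steroidogenesis in H295R adrenal cells after 48 h dosing; androstenedione quantified by LC-MS/MS, with DMSO as negative control and baseline for bidirectional curve fitting.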
A short description of test [12]: CEETOX_H295R_PROG: CeeTox H295R High-throughput Steroidogenesis Assay for Progesterone (PROG) (AID 2283442; active = hit-call score of the fitted dose curve at least 0.9, where 1 is the maximum; inactive = score below 0.9). The settings on record: actives raise or lower the signal. The method in brief: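 H295R adrenal cells prestimulated 48 h with 10 uM forskolin, then exposed 48 h to test chemical in 0.1% DMSO. Progesterone in medium quantified by HPLC-MS/MS after MTBE extraction; viability checked by MTT in same wells.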

Read-out in test [13]: Tumor necrosis factor receptor superfamily member 6 (Homo sapiens) (UniProt P25445)
Nature of the test: LTEA_HepaRG_FAS: Life Technologies and Expression Analysis (LTEA) Assay for Fas cell surface death receptor (FAS) using HepaRG (AID 2283447; active = hit-call score of the fitted dose curve at least 0.9, where 1 is the maximum; inactive = score below 0.9). The settings on record: mRNA level, 48 h; actives raise or lower the signal. The method in brief: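 Differentiated human HepaRG cells, pre-cultured 48 h, were exposed in duplicate for 48 h to 8-point half-log concentrations (top 100 uM, 0.5% DMSO) in serum-free induction medium; FAS mRNA measured by qRT-PCR, normalized to ACTB/GAPDH/POLR2A, bidirectional fit versus DMSO.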

Read-out in test [14]: Fatty acid synthase (Homo sapiens) (UniProt P49327)
Nature of the test: LTEA_HepaRG_FASN: Life Technologies and Expression Analysis (LTEA) Assay for Fatty Acid Synthase (FASN) using HepaRG (AID 2283448; active = hit-call score of the fitted dose curve at least 0.9, where 1 is the maximum; inactive = score below 0.9). Conditions: mRNA level, 48 h; actives raise or lower the signal. In short, it runs like this:
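HepaRG, 48 h exposure, 8-pt half-log series top 100 uM, 0.5% DMSO vehicle, duplicates. Readout: FASN transcript by Fluidigm qRT-PCR; housekeeping-normalized; bidirectional curve fit vs DMSO baseline.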

Read-out in test [15]: Cyclin D2 (CCND2), CCND2 (gene 894)
The test can be described thus: LTEA_HepaRG_CCND2: Life Technologies and Expression Analysis (LTEA) Assay for Cyclin D2 (CCND2) using HepaRG (AID 2283449; active = hit-call score of the fitted dose curve at least 0.9, where 1 is the maximum; inactive = score below 0.9;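 also: CCND2 transcript measured by TaqMan qRT-PCR and normalised to three housekeeping genes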). The settings on record: mRNA level, 48 h; actives raise or lower the signal. In short, it runs like this: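 In this HepaRG study, an eight-point concentration series (max 100 uM, 0.5% DMSO) is applied for 48 h. CCND2 mRNA change is derived by qRT-PCR normalised to ACTB, GAPDH and POLR2A.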

Test [16] can be described thus: CEETOX_H295R_ESTRADIOL: CeeTox H295R High-throughput Steroidogenesis Assay for Estradiol (AID 2283440; active = hit-call score of the fitted dose curve at least 0.9, where 1 is the maximum; inactive = score below 0.9;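 also: estradiol secreted into medium quantified by LC-MS/MS after dansyl derivatisation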). Conditions: actives raise or lower the signal. In short, it runs like this:
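H295R cells pre-stimulated 48 h with 10 uM forskolin, then exposed 48 h to chemical in 0.1% DMSO. Medium estradiol quantified by MTBE extraction, dansyl derivatisation and HPLC-MS/MS; bidirectional fit versus DMSO; MTT viability required >/=70%.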

Test [17] is described as follows: CEETOX_H295R_ESTRONE: CeeTox H295R High-throughput Steroidogenesis Assay for Estrone (AID 2283441; active = hit-call score of the fitted dose curve at least 0.9, where 1 is the maximum; inactive = score below 0.9;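 also: estrone secreted into medium measured by LC-MS/MS after dansyl derivatization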). Conditions: actives raise or lower the signal. The method in brief:
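Forskolin-stimulated H295R cells are treated 48 h with chemical, and estrone in the medium is measured by LC-MS/MS. Activity is fitted in both directions relative to DMSO controls, with chemicals diluted until MTT viability reaches at least 70%.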

A short description of test [18]: CEETOX_H295R_11DCORT: CeeTox H295R High-throughput Steroidogenesis Assay for 11-Deoxycortisol (11DCORT) (AID 2283432; active = hit-call score of the fitted dose curve at least 0.9, where 1 is the maximum; inactive = score below 0.9;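 as to AC50: 11-deoxycortisol secreted into the medium measured by LC-MS/MS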). The settings on record: actives raise or lower the signal. In short, it runs like this:
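H295R cells prestimulated 48 h with 10 uM forskolin, then exposed 48 h to chemical in 0.1% DMSO. 11-Deoxycortisol in medium quantified by HPLC-MS/MS after MTBE extraction; bidirectional fit versus DMSO. MTT viability read in same wells.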

Test [19] is described as follows: CEETOX_H295R_CORTISOL: CeeTox H295R High-throughput Steroidogenesis Assay for Cortisol (AID 2283438; active = hit-call score of the fitted dose curve at least 0.9, where 1 is the maximum; inactive = score below 0.9;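 also: cortisol secreted into medium quantified by LC-MS/MS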). Conditions: actives raise or lower the signal. In short, it runs like this: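 Read-out: cortisol in culture medium by reverse-phase C18 HPLC with ESI-positive tandem MS, after MTBE liquid-liquid extraction. Cells: human adrenal H295R, forskolin-primed (10 uM, 48 h) before 48 h chemical exposure in 0.1% DMSO.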

The nature of test [20]: CEETOX_H295R_DOC: CeeTox H295R High-throughput Steroidogenesis Assay for DOC (AID 2283439; active = hit-call score of the fitted dose curve at least 0.9, where 1 is the maximum; inactive = score below 0.9). Conditions: actives raise or lower the signal. In short, it runs like this: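 Human adrenocortical H295R cells, passages up to 10, received 10 uM forskolin for 48 h before chemical addition. After another 48 h exposure in 0.1% DMSO, secreted DOC was measured by LC-MS/MS, with gain or loss fitted against DMSO controls.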

Estrogen receptor (Homo sapiens), sequence (P03372 whole entry, looked up): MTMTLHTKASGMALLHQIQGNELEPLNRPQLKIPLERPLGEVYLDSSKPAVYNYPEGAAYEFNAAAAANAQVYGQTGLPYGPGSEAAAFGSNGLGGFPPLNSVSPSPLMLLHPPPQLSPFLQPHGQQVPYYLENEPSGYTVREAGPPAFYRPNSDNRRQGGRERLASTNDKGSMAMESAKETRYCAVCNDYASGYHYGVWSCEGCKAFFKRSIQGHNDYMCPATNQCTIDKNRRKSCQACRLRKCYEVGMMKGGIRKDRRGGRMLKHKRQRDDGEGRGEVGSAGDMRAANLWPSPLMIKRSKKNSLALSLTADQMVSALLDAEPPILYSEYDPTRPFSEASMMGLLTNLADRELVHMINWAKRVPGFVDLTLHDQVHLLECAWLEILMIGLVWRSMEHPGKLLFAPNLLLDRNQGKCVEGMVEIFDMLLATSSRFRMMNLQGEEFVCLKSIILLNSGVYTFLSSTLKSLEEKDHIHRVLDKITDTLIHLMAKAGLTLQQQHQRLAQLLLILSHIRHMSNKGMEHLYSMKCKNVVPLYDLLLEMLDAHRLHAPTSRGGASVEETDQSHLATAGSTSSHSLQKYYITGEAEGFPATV
Fatty acid synthase (Homo sapiens), sequence (P49327 whole entry, looked up): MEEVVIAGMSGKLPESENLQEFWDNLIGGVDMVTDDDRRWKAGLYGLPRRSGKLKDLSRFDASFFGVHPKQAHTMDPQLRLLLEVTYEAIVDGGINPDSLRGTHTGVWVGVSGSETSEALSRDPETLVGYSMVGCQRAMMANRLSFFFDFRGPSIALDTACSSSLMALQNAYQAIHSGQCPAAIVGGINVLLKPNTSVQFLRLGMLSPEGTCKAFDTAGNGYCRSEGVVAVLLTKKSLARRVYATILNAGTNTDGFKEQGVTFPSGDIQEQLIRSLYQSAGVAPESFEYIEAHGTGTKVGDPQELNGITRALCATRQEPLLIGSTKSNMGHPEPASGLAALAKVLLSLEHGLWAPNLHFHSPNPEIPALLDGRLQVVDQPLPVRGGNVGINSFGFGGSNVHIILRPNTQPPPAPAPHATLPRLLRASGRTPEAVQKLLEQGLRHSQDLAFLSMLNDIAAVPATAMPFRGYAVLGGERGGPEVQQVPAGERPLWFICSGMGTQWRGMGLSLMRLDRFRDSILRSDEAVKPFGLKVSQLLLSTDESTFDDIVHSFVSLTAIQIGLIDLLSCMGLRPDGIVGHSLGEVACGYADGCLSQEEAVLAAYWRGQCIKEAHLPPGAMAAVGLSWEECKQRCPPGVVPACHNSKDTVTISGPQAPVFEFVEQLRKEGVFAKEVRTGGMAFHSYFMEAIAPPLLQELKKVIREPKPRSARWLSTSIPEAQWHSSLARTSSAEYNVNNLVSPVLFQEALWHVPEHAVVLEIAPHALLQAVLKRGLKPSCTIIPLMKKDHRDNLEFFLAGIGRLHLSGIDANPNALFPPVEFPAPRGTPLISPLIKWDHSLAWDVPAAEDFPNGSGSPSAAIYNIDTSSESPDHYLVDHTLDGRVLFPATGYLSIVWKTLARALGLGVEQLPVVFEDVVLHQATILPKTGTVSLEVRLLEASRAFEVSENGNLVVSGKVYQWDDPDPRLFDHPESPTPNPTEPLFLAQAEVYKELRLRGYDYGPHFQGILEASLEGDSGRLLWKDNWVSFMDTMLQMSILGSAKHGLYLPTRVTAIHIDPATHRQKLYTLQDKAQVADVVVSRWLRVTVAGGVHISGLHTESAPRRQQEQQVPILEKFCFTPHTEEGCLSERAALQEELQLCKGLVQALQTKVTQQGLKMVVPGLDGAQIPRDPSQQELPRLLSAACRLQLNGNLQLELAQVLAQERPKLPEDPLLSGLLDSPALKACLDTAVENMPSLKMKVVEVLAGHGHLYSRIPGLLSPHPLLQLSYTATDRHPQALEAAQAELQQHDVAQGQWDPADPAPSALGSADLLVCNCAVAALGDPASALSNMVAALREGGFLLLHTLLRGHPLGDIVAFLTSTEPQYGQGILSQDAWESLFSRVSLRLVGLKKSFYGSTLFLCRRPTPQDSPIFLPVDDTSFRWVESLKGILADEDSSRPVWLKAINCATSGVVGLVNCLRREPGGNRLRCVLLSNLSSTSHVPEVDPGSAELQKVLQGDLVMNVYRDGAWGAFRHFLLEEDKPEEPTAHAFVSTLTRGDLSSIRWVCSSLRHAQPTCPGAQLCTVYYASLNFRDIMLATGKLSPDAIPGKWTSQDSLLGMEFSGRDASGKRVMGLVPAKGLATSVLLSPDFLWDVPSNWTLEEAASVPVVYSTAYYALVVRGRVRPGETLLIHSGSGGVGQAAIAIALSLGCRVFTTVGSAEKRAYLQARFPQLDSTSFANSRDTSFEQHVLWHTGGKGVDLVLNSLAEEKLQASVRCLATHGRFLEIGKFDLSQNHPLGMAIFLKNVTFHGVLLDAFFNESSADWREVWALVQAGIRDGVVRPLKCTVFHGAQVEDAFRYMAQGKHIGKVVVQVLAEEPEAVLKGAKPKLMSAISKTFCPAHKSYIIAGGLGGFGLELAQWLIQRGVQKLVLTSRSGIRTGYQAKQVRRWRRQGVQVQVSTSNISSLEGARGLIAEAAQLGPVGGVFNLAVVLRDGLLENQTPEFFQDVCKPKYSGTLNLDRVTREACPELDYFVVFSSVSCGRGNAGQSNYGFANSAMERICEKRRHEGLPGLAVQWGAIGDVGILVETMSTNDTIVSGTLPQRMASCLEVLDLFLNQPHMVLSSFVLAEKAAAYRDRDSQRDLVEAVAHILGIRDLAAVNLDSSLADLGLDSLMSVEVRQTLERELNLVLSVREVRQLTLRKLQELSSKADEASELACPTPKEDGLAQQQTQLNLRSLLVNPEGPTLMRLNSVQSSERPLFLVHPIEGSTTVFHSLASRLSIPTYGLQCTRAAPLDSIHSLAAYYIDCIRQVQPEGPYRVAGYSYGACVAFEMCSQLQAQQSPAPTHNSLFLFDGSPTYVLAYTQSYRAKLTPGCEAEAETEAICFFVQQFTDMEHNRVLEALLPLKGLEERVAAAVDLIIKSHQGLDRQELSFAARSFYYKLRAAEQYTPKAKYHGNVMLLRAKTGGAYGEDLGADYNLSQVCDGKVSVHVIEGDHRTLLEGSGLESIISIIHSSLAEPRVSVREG
Retinoic acid receptor RXR-alpha (Homo sapiens), sequence (P19793 whole entry, looked up, the tested form may be a part): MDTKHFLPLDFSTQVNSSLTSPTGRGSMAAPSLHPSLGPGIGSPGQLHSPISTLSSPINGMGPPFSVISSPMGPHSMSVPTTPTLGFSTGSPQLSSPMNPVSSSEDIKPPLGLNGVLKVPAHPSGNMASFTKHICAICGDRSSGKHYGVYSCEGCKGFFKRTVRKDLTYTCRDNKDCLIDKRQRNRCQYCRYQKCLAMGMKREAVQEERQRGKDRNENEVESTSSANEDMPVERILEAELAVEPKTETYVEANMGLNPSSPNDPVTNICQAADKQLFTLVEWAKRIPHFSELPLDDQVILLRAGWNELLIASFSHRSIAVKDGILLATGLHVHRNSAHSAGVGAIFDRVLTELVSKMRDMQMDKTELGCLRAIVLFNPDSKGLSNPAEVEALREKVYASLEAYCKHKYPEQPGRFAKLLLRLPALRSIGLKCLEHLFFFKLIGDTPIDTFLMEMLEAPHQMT
Peroxisome proliferator-activated receptor gamma (Homo sapiens), sequence (P37231 whole entry, looked up, the tested form may be a part): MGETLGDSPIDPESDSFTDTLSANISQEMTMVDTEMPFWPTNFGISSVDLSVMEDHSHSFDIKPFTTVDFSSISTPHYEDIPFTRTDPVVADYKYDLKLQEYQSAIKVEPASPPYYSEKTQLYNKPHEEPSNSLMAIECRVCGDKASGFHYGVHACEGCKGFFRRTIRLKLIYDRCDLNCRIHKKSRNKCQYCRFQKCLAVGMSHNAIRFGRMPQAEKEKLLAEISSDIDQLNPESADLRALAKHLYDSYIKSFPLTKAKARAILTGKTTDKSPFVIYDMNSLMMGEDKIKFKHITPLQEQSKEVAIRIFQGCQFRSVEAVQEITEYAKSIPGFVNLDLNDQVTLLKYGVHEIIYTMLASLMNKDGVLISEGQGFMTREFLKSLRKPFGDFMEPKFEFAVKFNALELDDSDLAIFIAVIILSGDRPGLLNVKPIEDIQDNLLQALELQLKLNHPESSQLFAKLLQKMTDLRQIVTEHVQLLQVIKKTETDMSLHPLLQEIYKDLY
Bile acid receptor (Homo sapiens), sequence (Q96RI1 whole entry, looked up, the tested form may be a part): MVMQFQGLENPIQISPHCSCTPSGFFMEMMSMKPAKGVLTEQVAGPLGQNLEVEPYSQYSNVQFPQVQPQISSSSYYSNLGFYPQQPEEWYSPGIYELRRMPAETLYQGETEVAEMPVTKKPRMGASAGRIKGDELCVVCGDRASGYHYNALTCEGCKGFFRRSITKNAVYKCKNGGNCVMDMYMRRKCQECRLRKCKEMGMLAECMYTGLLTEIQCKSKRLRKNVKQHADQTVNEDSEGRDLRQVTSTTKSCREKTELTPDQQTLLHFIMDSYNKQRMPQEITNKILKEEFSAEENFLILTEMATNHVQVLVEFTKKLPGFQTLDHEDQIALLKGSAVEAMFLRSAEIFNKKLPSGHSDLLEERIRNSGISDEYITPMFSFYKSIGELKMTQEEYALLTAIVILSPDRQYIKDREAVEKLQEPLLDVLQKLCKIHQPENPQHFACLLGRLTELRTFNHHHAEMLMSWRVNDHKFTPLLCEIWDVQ

For `CCCN(CCC)c1c([N+](=O)[O-])cc(C(F)(F)F)cc1[N+](=O)[O-]`, the molecule was classed as inactive in [1], in test [2], in test [4], in [5], in test [6] and in test [7]. Also, the result in [8], in test [9], in test [10], in [11], in test [12] and in test [13] was inactive. Moreover, the outcome in test [14] and in test [15] was inactive. Also, the AC50 in test [3] was 30.7 µM (active).
With `COP(=O)(OC)OC=C(Cl)Cl`, the molecule was classed as inactive in test [1], in [2], in [5], in test [6], in test [7] and in test [8]. Moreover, the molecule was called inactive in test [13], in [14] and in test [15].
As to `Clc1ccccc1-c1nnc(-c2ccccc2Cl)nn1`, the molecule was called inactive in test [1], in test [2], in test [5], in test [6], in [7] and in test [8]. Besides, the molecule was called inactive in [9], in [10], in [16], in test [17], in test [12] and in [13]. The AC50 in [14] is 24.7 µM (active).
`COP(=S)(OC)Oc1ccc(SC)c(C)c1`: the result in test [1], in [2], in [5], in test [6], in test [7] and in test [8] was inactive. Moreover, the call in test [9], in test [19], in test [20], in test [16], in [17] and in test [12] was inactive. Further, the result in test [13] and in test [15] was inactive. Further, the AC50 in test [18] is 41.5 µM (active); in [10] it was 21.5 µM (active).
Turning to `ClC1C(Cl)C(Cl)C(Cl)C(Cl)C1Cl` (stereo not drawn), the outcome in [3], in [4], in [5], in [6], in test [7] and in test [8] was inactive. The call in test [13], in test [14] and in [15] was inactive. In addition, the AC50 in test [9] is 50 µM (active).
Turning to `CC(C)(C)C(O)/C(=C\c1ccc(Cl)cc1Cl)n1cncn1` (stereo not drawn), the AC50 in test [1] was 86.7 µM (active); in test [2], 93.6 µM (active); in test [14] it was 80.6 µM (active). In addition, the call in test [7], in test [8], in test [18], in test [9], in test [10] and in test [19] was inactive. Also, the result in test [20], in test [16], in test [17], in test [12], in test [13] and in [15] was inactive.
